Experiment [1] is described as follows: Nuclear factor erythroid 2-related factor 2/antioxidant responsive element (Nrf2/ARE) small molecule agonists: qHTS cell viability counter screen in human keratinocytes (AID 1919968; active = well fitted curve in the direction sought with a large enough effect in the repeat runs; an effect the other way counts as inactive or inconclusive; also: nearly all actives have a fitted effect of over 55% in size; also: potency is read from the fitted curve at half-maximal effect). In short, it runs like this: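 Measured as CellTiter-Fluor fluorescence, this readout tracks cytotoxicity in the same wells as the ARE-luciferase screen. HaCaT reporter cells (1,500/well) received compounds after a 5 h pre-incubation and were exposed for 23 h.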

Experiment [2] in a line: Nuclear factor erythroid 2-related factor 2/antioxidant responsive element (Nrf2/ARE) small molecule agonists: luciferase reporter gene qHTS assay in human keratinocytes (AID 1919969). Also: nearly all actives have a fitted effect of over 35% in size. Also: potency is read from the fitted curve at half-maximal effect.
The target of experiment [3] is KiSS-1 receptor (Homo sapiens) (UniProt Q969F8). Description: Human kisspeptin (KISS1R) small molecule agonists, calcium flux assay in KISS1R-HEK293 cells (AID 1920064; active = well fitted curve in the direction sought with a large enough effect in the repeat runs; an effect the other way counts as inactive or inconclusive). In short, it runs like this: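 Measures KISS1R agonism through calcium-sensitive dye fluorescence in stably transfected HEK293 cells, read for 3 min after pin-tool compound delivery; 15-point titrations in triplicate.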
For orientation: Calcium assays in cells follow changes in intracellular calcium, usually with a dye or a luminescent sensor.

A short description of experiment [4]: G protein-coupled receptor (GPCR) small molecule agonists, calcium flux assay: HEK293 wild type cell line counter screen (AID 1920065). The method in brief: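 Readout: fluorescence at 480 nm excitation/540 nm emission, sampled at 1 s intervals for 3 min. Cells had been cultured 18 h, then dye-loaded 1 h at 37 C before compound or ATP addition.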
Experiment [5] is described as follows: p53 small molecule agonists, cell-based qHTS assay with human liver microsomes (AID 1963577).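 Also: p53 response element beta-lactamase reporter cells with liver microsomes plus NADPH.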 The method in brief: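 Steps: plate p53RE-bla cells, incubate 5 h at 37 C; add compound in DMSO; add microsomes (0.5 mg/mL final) and NADPH (0.5 mg/mL final); incubate 16 h at 37 C; add LiveBLAzer, 2 h RT; read fluorescence.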
In general terms: In qHTS, concentration-response curves come from the screen itself.

Experiment [6] is described as follows: p53 small molecule agonists, cell-based qHTS assay with rat liver microsomes (AID 1963578). In short, it runs like this: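 Metabolic activation is supplied by rat liver microsomes with NADPH (each 0.5 mg/mL final). p53RE-bla cells incubate with compound 16 h at 37 C; reporter activity is measured by LiveBLAzer fluorescence.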
Experiment [7] is described as follows: p53 small molecule agonists, cell-based qHTS assay with human liver microsomes: qHTS cell viability counter screen (AID 1963579). Also: nearly all actives have a fitted effect of over 45% in size. Also: potency is read from the fitted curve at half-maximal effect. The method in brief:
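After the 460/530 nm beta-lactamase read, CellTiter-Glo was added to the same wells and luminescence measured after 30 min at room temperature, giving viability of p53RE-bla cells treated 16 h with compounds plus microsomes and NADPH.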

Experiment [8] can be described thus: p53 small molecule agonists, cell-based qHTS assay with rat liver microsomes: qHTS cell viability counter screen (AID 1963580). Also: nearly all actives have a fitted effect of over 45% in size. Also: potency is read from the fitted curve at half-maximal effect. In short, it runs like this:
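Intracellular ATP, by CellTiter-Glo luminescence, defines viability. HCT-116 p53RE-bla cells, 4,000 per well, were compound-treated in the presence of rat liver microsomes and NADPH for 16 h at 37 C.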

Experiment [9] in a line: p53 small molecule agonists, cell-based qHTS assay: qHTS cell viability counter screen (AID 1963581). Also: nearly all actives have a fitted effect of over 45% in size. Also: potency is read from the fitted curve at half-maximal effect. In short, it runs like this:
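In the same plates used for the p53 bla reporter, HCT-116 cells given compounds for 16 h at 37 C received CellTiter-Glo; luminescence was recorded 30 min later at room temperature.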

In experiment [10] the target is 5-hydroxytryptamine receptor 2A (Homo sapiens) (UniProt P28223). Description: 5-hydroxytryptamine receptor 2A (HTR2A) small molecule antagonists, cell-based qHTS assay (AID 1963586). Also: nearly all actives have a fitted effect of over 45% in size. The method in brief: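 Antagonist-mode intracellular calcium assay: DOI (4 nM) added after 5 min compound pre-incubation at room temperature to dye-loaded HTR2A-CHO cells. Fluorescence followed for 3 min, sampled every second.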

For experiment [11] the target is unchanged. Description: 5-hydroxytryptamine receptor 2A (HTR2A) small molecule agonists, cell-based qHTS assay (AID 1963587). Also: nearly all actives have a fitted effect of over 30% in size. The method in brief: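 Kinetic calcium-flux fluorescence (2 min, 1 sec intervals) after compound addition in agonist mode. HTR2A-CHO cells were cultured 18 h, then dye-loaded 1 h at 37 C.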
Experiment [12] concerns the target Muscarinic acetylcholine receptor M1 (Homo sapiens) (UniProt P11229). The experiment is described as follows: Cholinergic receptor muscarinic 1 (CHRM1) small molecule antagonists, cell-based qHTS assay (AID 1963588). Also: nearly all actives have a fitted effect of over 40% in size. The method in brief:
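CHRM1-CHO calcium-flux assay, antagonist mode. Cells were seeded 18 h, dye-loaded 1 h at 37 C and given compound for 5 min at RT, then acetylcholine was added at 50nM. FDSS fluorescence was read 3 min; 15 concentrations, three runs.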

For experiment [13] the target is unchanged. Description: Cholinergic receptor muscarinic 1 (CHRM1) small molecule agonists, cell-based qHTS assay (AID 1963589). Also: nearly all actives have a fitted effect of over 35% in size. The method in brief: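 Each compound was tested at 15 concentrations across three independent runs on dye-loaded CHO cells stably expressing human CHRM1, reading intracellular calcium fluorescence kinetically at 1 sec intervals.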
Experiment [14] deals with D(2) dopamine receptor (Homo sapiens) (UniProt P14416). The experiment is described as follows: Dopamine D2 receptor (DRD2) small molecule agonists, cell-based qHTS assay (AID 1963594). Also: nearly all actives have a fitted effect of over 35% in size. In short, it runs like this:
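cAMP accumulation in DRD2-HEK293 cells measured by HTRF after 1 h detection; compounds added 10 min before NKH477 (200nM […]) forskolin-analogue stimulation, 30 min at room temperature, with Ro20-1724 present at 0.1 mM final.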

Experiment [15] shares this target. Description: Dopamine D2 receptor (DRD2) small molecule antagonists, cell-based qHTS assay (AID 1963595; active = well fitted inhibition curve with a large enough effect in the signal ratio in the repeat runs, with a control signal flat; the % refers to the signal ratio). The method in brief:
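HTRF cAMP read-out at 665 and 620 nm emission (340 nm excitation). Antagonist mode: compounds were tested against 12 nM quinpirole in DRD2-HEK293 cells, with 200 nM NKH477 raising cAMP and 0.1 mM Ro20-1724 blocking its breakdown.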

Experiment [16] is described as follows: p53 small molecule agonists, cell-based qHTS assay (AID 1963582; active = well fitted activation curve with a large enough effect in the signal ratio in the repeat runs, not every such curve was filed as active; the % refers to the signal ratio). The method in brief:
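Compounds are pin-transferred in DMSO onto p53RE-bla cells and incubated 16 h at 37 C. The B/G FRET beta-lactamase substrate is then applied for 2 h at RT and fluorescence recorded.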

A short description of experiment [17]: cAMP Responsive Elements (CRE) small molecule agonists, cell-based qHTS assay (AID 1963590). The method in brief:
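Cell line: CRE-bla HEK 293T; medium DMEM/10% dialyzed FBS/0.1 mM NEAA/1 mM pyruvate/25 mM HEPES; 3 h compound exposure; beta-lactamase FRET readout after 2 h substrate loading at RT.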

Experiment [18] is described as follows: cAMP Responsive Elements (CRE) small molecule antagonists, cell-based qHTS assay (AID 1963591; active = well fitted inhibition curve with a large enough effect in the signal ratio in the repeat runs, not every such curve was filed as active; the % refers to the signal ratio). In short, it runs like this:
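Inhibition of NKH477-driven (0.25 uM final) CRE-beta-lactamase signal in HEK293T cells, 3 h compound exposure at 37 °C, detected by FRET substrate fluorescence.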

The target of experiment [19] is Beta-2 adrenergic receptor (Homo sapiens) (UniProt P07550). The experiment is described as follows: Adrenergic beta2 receptor (ADRB2) small molecule antagonists, cell-based qHTS assay (AID 1963592). Also: series mostly up to about 92 µM; nearly all actives have a fitted effect of over 50% in size. The method in brief: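 Cells (CHO, stable ADRB2 overexpression) incubated 18-20hr at 37C; compounds added from DMSO; agonist mix (1nM isoproterenol, 100uM IBMX, 25uM Ro-20-1724) added; 0.5hr RT; d2-cAMP and anti-cAMP-cryptate added; 1hr RT; 665/615 nm read.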

Experiment [20] has the same target. The experiment is described as follows: Adrenergic beta2 receptor (ADRB2) small molecule agonists, cell-based qHTS assay (AID 1963593).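 Also: CHO cells stably overexpressing human ADRB2.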 In short, it runs like this:
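CHO cells stably over-expressing ADRB2 were plated overnight at 37C, then dosed with compounds plus a stimulation mix containing 100uM IBMX and 25uM Ro-20-1724 for 0.5hr at room temperature. cAMP was measured by HTRF competition, 1hr.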

The text below walks through data of PubChem BioAssay (Tox21).

Molecules are shown by their SMILES. Values joined by “and” are separate entries in the source; they are usually repeats but may differ in a detail not shown here. Equal entries are not always repeated. Results filed as inconclusive are left out. Active and inactive are the calls of the source. Unless noted, calls follow the shape of the full dose curve.

Beta-2 adrenergic receptor (Homo sapiens), sequence (P07550 whole entry, looked up): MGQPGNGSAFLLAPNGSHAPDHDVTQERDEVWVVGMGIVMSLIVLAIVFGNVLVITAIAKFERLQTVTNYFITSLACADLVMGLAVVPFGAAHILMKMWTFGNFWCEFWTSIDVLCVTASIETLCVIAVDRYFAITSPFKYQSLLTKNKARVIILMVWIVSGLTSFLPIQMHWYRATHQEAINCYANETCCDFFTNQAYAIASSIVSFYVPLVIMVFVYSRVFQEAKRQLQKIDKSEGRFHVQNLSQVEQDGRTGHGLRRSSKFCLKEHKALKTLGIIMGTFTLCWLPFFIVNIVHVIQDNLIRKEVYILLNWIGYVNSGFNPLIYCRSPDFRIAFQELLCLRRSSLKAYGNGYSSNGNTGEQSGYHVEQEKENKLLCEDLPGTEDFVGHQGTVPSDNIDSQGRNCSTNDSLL
D(2) dopamine receptor (Homo sapiens), sequence (P14416 whole entry, looked up): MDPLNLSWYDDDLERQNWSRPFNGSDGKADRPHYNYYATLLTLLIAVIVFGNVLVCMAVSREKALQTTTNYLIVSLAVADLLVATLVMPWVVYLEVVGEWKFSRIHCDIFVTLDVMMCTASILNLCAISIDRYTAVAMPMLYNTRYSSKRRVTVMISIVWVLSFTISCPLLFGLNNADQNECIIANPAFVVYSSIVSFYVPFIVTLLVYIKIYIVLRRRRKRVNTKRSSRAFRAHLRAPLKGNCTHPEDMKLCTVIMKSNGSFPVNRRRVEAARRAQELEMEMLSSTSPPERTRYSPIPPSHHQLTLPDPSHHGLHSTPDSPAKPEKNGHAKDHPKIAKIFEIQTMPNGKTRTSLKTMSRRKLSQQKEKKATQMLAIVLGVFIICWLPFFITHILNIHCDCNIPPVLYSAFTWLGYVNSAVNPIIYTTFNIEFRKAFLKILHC
KiSS-1 receptor (Homo sapiens), sequence (Q969F8 whole entry, looked up): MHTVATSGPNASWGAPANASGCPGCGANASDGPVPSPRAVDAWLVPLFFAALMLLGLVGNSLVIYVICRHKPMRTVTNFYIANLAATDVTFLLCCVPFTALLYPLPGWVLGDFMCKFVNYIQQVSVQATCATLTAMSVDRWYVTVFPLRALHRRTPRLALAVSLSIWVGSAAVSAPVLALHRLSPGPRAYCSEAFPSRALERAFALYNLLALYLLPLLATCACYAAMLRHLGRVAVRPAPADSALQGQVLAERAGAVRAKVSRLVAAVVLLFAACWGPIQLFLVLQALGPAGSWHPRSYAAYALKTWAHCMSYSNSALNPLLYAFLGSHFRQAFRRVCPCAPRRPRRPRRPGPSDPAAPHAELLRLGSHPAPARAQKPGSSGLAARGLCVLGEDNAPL
Muscarinic acetylcholine receptor M1 (Homo sapiens), sequence (P11229 whole entry, looked up): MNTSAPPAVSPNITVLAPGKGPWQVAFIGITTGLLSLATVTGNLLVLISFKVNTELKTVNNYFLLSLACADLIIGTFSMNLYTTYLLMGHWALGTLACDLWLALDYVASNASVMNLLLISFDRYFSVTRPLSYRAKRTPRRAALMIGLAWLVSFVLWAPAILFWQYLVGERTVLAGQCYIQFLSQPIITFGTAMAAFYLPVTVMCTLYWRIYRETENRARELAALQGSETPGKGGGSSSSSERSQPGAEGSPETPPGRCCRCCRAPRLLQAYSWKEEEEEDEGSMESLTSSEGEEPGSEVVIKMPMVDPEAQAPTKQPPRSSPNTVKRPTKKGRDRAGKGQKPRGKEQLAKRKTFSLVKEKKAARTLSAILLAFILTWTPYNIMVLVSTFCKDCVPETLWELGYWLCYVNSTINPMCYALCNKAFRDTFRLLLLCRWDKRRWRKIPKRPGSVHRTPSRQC
5-hydroxytryptamine receptor 2A (Homo sapiens), sequence (P28223 whole entry, looked up): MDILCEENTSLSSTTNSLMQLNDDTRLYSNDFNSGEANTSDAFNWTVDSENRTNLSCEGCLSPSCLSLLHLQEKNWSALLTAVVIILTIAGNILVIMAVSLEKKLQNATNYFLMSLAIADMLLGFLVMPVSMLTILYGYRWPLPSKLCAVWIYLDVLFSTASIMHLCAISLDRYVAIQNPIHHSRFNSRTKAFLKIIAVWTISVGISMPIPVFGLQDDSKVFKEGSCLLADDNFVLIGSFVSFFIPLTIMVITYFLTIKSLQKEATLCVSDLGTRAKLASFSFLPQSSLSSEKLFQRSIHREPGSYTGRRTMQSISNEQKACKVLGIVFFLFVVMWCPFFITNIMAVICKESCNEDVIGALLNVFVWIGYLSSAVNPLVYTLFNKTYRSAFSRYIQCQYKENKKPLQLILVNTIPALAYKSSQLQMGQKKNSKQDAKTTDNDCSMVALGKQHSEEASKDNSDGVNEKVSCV

Take `O=[N+]([O-])c1ccc(Cl)c([N+](=O)[O-])c1`: the Potency in experiment [1] was 24.7 µM (active) and 43.3 µM (active); in experiment [2], 15.6 µM (active); in experiment [7] it was 36.9 µM (active) and 40.8 µM (active); in experiment [8], 40.8 µM (active); in experiment [9], 26.1 µM (active). The Potency result in experiment [3], in experiment [4], in [5], in experiment [6], in [10] and in [11] was “inactive” throughout. The Potency result in [12], in experiment [13], in experiment [14] and in experiment [15] was “inactive” in each case.

`CC(C)CCON=O`: the Potency entry in experiment [1], in experiment [2], in experiment [3], in [4], in experiment [5] and in experiment [6] was “inactive” in each case. Moreover, the Potency entry in [7], in experiment [8], in experiment [9], in experiment [16], in [10] and in experiment [11] was “inactive” in each case. In addition, the Potency entry in experiment [12], in experiment [13], in experiment [17], in experiment [18], in experiment [19] and in experiment [14] was “inactive” throughout. Moreover, in experiment [15], the Potency entry was “inactive”.

As to `COc1cccc(C=O)c1`, the Potency result in [1], in experiment [2], in [3], in experiment [4], in [5] and in experiment [6] was “inactive” each time. In addition, the Potency result in experiment [7], in experiment [8], in experiment [9], in [16], in [10] and in experiment [11] was “inactive” each time. The Potency result in [12], in experiment [17], in experiment [18], in experiment [19], in experiment [14] and in experiment [15] was “inactive” each time.

Regarding `Cl/C=C/Cl`, the Potency entry in [1], in experiment [2], in [3], in [4], in [5] and in experiment [6] was “inactive” throughout. Further, the Potency result in [7], in experiment [8], in experiment [9], in experiment [16], in [10] and in [11] was “inactive” throughout. The Potency entry in [12], in experiment [13], in experiment [17], in [18], in [19] and in experiment [20] was “inactive” each time. Also, the Potency entry in [14] and in experiment [15] was “inactive” in each case.

With `Nc1c(Br)cc([N+](=O)[O-])cc1[N+](=O)[O-]`, the Potency result in [1], in experiment [2], in [3], in experiment [4], in experiment [5] and in [6] was “inactive” throughout. Besides, the Potency entry in [7], in experiment [8], in experiment [9], in [16], in experiment [10] and in experiment [11] was “inactive” throughout. In addition, the Potency result in [12], in [13], in [17], in experiment [18], in experiment [19] and in experiment [14] was “inactive” each time. The Potency entry in experiment [15] was “inactive”.

Take `C=CCN1CC[C@]23CCCC[C@H]2[C@H]1Cc1ccc(O)cc13`: the Potency result in [1], in [2], in experiment [3], in [4], in experiment [5] and in [6] was “inactive” each time. Moreover, the Potency result in experiment [7], in experiment [8], in experiment [9], in experiment [16], in experiment [10] and in [11] was “inactive” throughout. In addition, the Potency entry in [12], in [13], in [17], in [18], in experiment [19] and in experiment [20] was “inactive” throughout. For the same molecule, the Potency result in experiment [14] is “inactive”.

`CCOP(=O)(CN(CCO)CCO)OCC`: the Potency result in experiment [1], in [2], in experiment [3], in experiment [4], in experiment [5] and in [6] was “inactive” in each case. The Potency entry in [7], in [8], in experiment [9], in experiment [16], in experiment [10] and in [11] was “inactive” in each case. The Potency result in experiment [12], in experiment [13], in experiment [17], in [18], in experiment [19] and in experiment [14] was “inactive” in each case. For the same molecule, the Potency entry in [15] is “inactive”.
